# Results filed as inconclusive are left out. Entries that show only a call come without a potency. The source made the active and inactive calls. Calls come from the whole dose curve; as a rule, active = well fitted activation curve with a large enough effect; inconclusive = small, poorly fitted or top-dose-only effect; inactive = flat fitted curve, though single readings scatter.
# Molecular target: Cellular tumor antigen p53 (Homo sapiens) (UniProt P04637)
# Experiment: Primary qHTS for small molecule compounds that upregulate eGFP-tagged delta133p53alpha (in C-terminal) cells. (AID 2060324)
# Settings: NCI-H358 delta133p53alpha-eGFP (C-terminal tag), GFP fluorescence imaging, 24 h; series mostly up to 57.5 µM
# Excerpt: Assay Development and Screening Technology
# National Center for Advancing Translational Sciences (NCATS),
# National Institute of Health (NIH), Rockville, Maryland
# Cellular senescence (CS) is one of the hallmarks of aging and age-related diseases. Senescent cells are characterized by an irreversible growth arrest, an increase in senescence-associated beta-galactosidase (SA-beta-gal) activity and p16INK4a expression, an activation of the DNA damage response pathways, and the emergence of a senescence-associated secretory phenotype (SASP).
# Delta133p53alpha, a human/primate-specific p53 protein isoform, delays or inhibits the induction of CS and SASP in various types of human cells, including progeria-derived fibroblasts, primary normal astrocytes, and CD8+ T lymphocytes. Induction of delta133p53alpha with small molecule compounds may provide therapeutic opportunities for inhibition of senescence/SASP-associated pathologies in progeria syndromes, astrocyte-mediated neuroprotection in neurodegenerative diseases, and possibly prevention and treatment of a wider range of senescence- and aging-associated diseases.
# Here we report the development and validation of a cell-based quantitative high throughput screening (qHTS) assay in 1,536-well format. This qHTS assay uses the NCI-H358 cell line with doxycycline-inducible expression of enhanced green fluorescent protein (eGFP)-tagged delta133p53alpha, which allows efficient and highly quantitative measurement of the protein levels.
# PROTOCOL TABLE (as described by Inglese J, Shamu CE and Guy RK. 2007)
# SEQUENCE No. (e.g., 1, 2, 3, etc.); […] (e.g., Cells, Incubation, Reagent, etc.); VALUE; DESCRIPTION.
# 1; Cells; 4uL; 800 doxycycline treated cells / well in doxycycline-free media, 1536-well black, clear-bottom low base Aurora microplates.
# 2; Compounds; 23 nL; Kalypsis pin tool (Wako) equipped with 1536-well pin heads, 5-azacytidine positive control.
# 3; Incubation; 24 hr; 37C, 5% CO2; 95% relative humidity.
# 4; Aspiration; 1x; BioTek EL406 washer dispenser (Agilent).
# 5; Fixing; 3.5% paraformaldehyde, BioTek EL406 washer dispenser (Agilent).
# 6; Washing; 1x PBS; BioTek EL406 washer dispenser (Agilent).
# 7; Nuclei staining; 1:1000 dilution of Hoechst 33342 (Thermofisher), BioTek EL406 washer dispenser (Agilent).
# 8; Incubation; 20 min; in the dark at room temperature.
# 9; Washing; 2x, 1x PBS (ThermoFisher), BioTek EL406 washer dispenser (Agilent).
# 10; Reagent; 10 uL; 1x PBS per well, sealed with clear adhesive tape.
# 11; Detection; Fluorescence, Acumen eX3 laser scanning cytometer (STP Labtech), GFP filters […].
# NOTES (numbers refer to sequence numbers above).
# 1. NCI-H358 cells expressing eGFP-tagged delta133p53alpha were grown in T75 culture flasks and treated with doxycycline for 24h, at 10 ng/ml for eGFP-D133p53a cells (N-terminal cell) and 100 ng/ml for D133p53a-eGFP cells (C-terminal cells). Cells were trypsinized, counted using a Counted 3 Automated Cell Counter (Thermo Fisher), and diluted to a concentration of 200,000 cells/ml. A Multidrop Combi Reagent Dispenser (ThermoFisher) was used to dispense 800 cells/well in […] of doxycycline-free media, into 1536-well black/clear bottom low base plates (AuroraMicroplates).
# 2. After plating cells, 23 nl of compound library, DMSO vehicle control or positive control (5-azacytidine) were transferred by Pin Tool (Wako). The plate map layout was the same for each plate: (column 1) non-doxycycline treated cells + DMSO vehicle control; (column 2) doxycycline treated cells + DMSO vehicle control baseline; (column 3) doxycycline treated cells + positive control 57.5 uM final concentration 5-azacytidine; (column 4) doxycycline treated cells + serial dilution of 5-azacytidine, 16-point 1:2 titration spanning 1.8 nM to […] final concentration; (columns 5-48) doxycycline treated cells + titration of library compounds.
# 3. Cells were incubated at 37 °C, 5 % CO2, 95% RH with breathable metal lid for 24h.
# 4-10. […] […]
# Potency is the fitted concentration of half-maximal effect.
# Chain of Cellular tumor antigen p53 (Homo sapiens) (P04637 whole entry, looked up): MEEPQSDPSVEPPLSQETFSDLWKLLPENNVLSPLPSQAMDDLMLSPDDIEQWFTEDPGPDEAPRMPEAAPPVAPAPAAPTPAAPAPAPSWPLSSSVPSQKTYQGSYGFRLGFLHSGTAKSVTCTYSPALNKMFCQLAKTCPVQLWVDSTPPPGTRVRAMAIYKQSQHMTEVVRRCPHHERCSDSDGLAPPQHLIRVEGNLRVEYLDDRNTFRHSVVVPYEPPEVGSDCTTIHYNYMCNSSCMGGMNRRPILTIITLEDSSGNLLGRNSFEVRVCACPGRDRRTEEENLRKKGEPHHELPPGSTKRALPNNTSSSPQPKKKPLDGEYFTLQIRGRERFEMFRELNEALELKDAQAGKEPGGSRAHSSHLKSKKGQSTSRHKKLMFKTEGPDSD
row,SMILES,Potency
1,CC[C@@H](CO)NC(=O)[C@@H]1C=C2c3cccc4[nH]cc(c34)C[C@H]2N(C)C1,inactive
2,Cc1o[nH]c(=O)c1CC(N)C(=O)O (stereo not given),inactive
3,Nc1ccc(CCN2CCN(c3cccc(C(F)(F)F)c3)CC2)cc1,inactive
4,O=[N+]([O-])c1ccc2nc(N3CCNCC3)ccc2c1,inactive
5,CCOC(=O)c1ncn2c1[C@@H]1CCCN1C(=O)c1cc(OC)ccc1-2,inactive
6,CCCCc1ccc(C(=O)O)nc1,inactive
7,[Cl-].[Cl][Pt].[NH2-].[NH2-].c1ccncc1,inactive
8,CN1C2CCC1CC(OC(c1ccccc1)c1ccccc1N)C2 (stereo not given),inactive
9,COC(=O)[C@@H](N)CCCN=C(N)N[N+](=O)[O-],inactive
10,Clc1cc(I)cc(Cl)c1NC1=NCCN1,inactive
11,O=S1(=O)N(CCN2CC=C(c3c[nH]c4cc(F)ccc34)CC2)c2cccc3c2N1CCC3,inactive
12,Oc1ccc2c3c1O[C@H]1c4[nH]c5ccccc5c4C[C@@]4(O)C(C2)N(CC2CC2)CCC314 (stereo not given in full),inactive
13,C#CCOC(=O)C1=CCCN(C)C1,inactive
14,CN1C[C@H](CNC(=O)OCc2ccccc2)C[C@@H]2c3cccc4c3c(cn4C)C[C@H]21,inactive
15,C[N+]1(C)CCc2cc3c(cc2[C@H]1[C@@H]1OC(=O)c2c1ccc1c2OCO1)OCO3,inactive
16,CCCN(CCC)C1CCc2ccc(O)cc2C1 (stereo not given),inactive
17,CCCN(CCC)[C@@H]1CCc2ccc(O)cc2C1,inactive
18,COc1ccccc1N1CCNCC1,inactive
19,Cn1c(CCCC(=O)O)nc2cc(N(CCCl)CCCl)ccc21,inactive
20,CCCN1CCC[C@@H](c2cccc(O)c2)C1,inactive

row,SMILES,Potency
1,COc1ccc2c(c1)C13CCCCC1C(C2)N(C)CC3 (stereo not given),inactive
2,NCc1cc(=O)[nH]o1,inactive
3,COc1ccc(C(=O)N2CCCC2=O)cc1,inactive
4,COc1ccc2[nH]c3c(c2c1)CCNC3,inactive
5,N#CC(C#N)=Cc1ccc(O)c(O)c1,inactive
6,CC(=O)[C@H]1CCC2C3CC[C@H]4C[C@H](O)CC[C@]4(C)C3CC[C@@]21C (stereo not given in full),inactive
7,COc1ccc(OC)c(C(O)C(C)N)c1 (stereo not given),inactive
8,C[N+](C)(C)CC#CCN1CCCC1=O,inactive
9,C=CCN1CC[C@]23CCCCC2[C@H]1Cc1ccc(O)cc13 (stereo not given in full),inactive
10,COc1ccc2[nH]cc(CCN)c2c1,inactive
11,CC(=O)[C@H]1CC[C@H]2[C@@H]3CC[C@H]4C[C@](C)(O)CC[C@]4(C)[C@H]3CC[C@]12C,inactive
12,NCC(O)c1cc(O)c(O)cc1F (stereo not given),inactive
13,O=C1CCCN1CC#CCN1CCCC1,inactive
14,CC(=O)NBr,inactive
15,CC(CCc1ccccc1)NC(C)C(O)c1ccc(O)cc1 (stereo not given),inactive
16,CC(C)Oc1cccnc1N(C)C1CCN(Cc2ccccc2)CC1,inactive
17,N#CCCN,inactive
18,C#CCN[C@H](C)Cc1ccccc1,inactive
19,OC1CCCCC1N1CCC(c2ccccc2)CC1 (stereo not given),inactive
20,c1ccc2c(c1)OCC(C1=NCCN1)O2 (stereo not given),30.1 µM (active)

# From PubChem BioAssay (NCATS)
